For 94 compounds, inhibition results are on record in PubChem BioAssay AID1626 (SRMLSC, 2009).

Structures are written as SMILES. Where “and” joins values, the source holds several entries; their conditions need not be identical. Identical values can stand only once. Among all 220,000 compounds or so, about 2,000 (0.91%) were called active. Another 2% or so got no clear call; they are omitted. A selection follows. Entries with a potency or affinity are not part of this list. Values without a mark were called inactive. Rule as the data show it: inconclusive = inhibition above about 80% without an active follow-up result; inactive = below that; test concentration not stated here.

This assay in a line: M. tuberculosis H37Rv growth inhibitors, H37Rv strain (AID 1626).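 Also: bacteria incubated seven days before Alamar blue readout; 0% = bacteria only wells and 100% = bacteria with antibiotic wells.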 Conditions: active compounds read high, concentration not given here.
In the case of `CCOc1ccccc1NC(=O)CN1C(=O)CSC(C)C1=O` (centres undefined), the inhibition – broadly, the relative decrease from the control value, in per cent – was 2.75%.
The figure for `CNC(=S)N1N=C(c2ccc(C)cc2)CC1c1ccc(OC)cc1` (centres undefined) is 3.11%; for `COC(=O)c1cn(C(=O)/C=C/c2ccc(OC)c(OC)c2)c2ccccc12` it is 4.86%; for `c1ccc(Cn2c(CNc3nc4ccccc4n3CCN3CCCCC3)nc3ccccc32)cc1` it is 16.8%.
As to `CCOC(=O)c1ccc(NC(=S)NNC(=O)C2(C)CC2(Cl)Cl)cc1` (centres undefined), the inhibition is 1.27%.
As to `CN1C(=O)C(=Cc2ccc(-c3cccc(Cl)c3)o2)C(=O)N(C)C1=O`, the inhibition was 5.04%.
For `N=C1S/C(=C\c2ccco2)C(=O)N1c1ccc2c(c1)OCO2`, the inhibition was 3.8%.
On to `O=C1OC(c2cccs2)=N/C1=C\c1ccc(-c2cccc(Cl)c2)o1`, for which the inhibition is 4.3%.
`O=C1/C(=C/c2ccco2)SC(=S)N1c1cccnc1`: the inhibition was -3.57%.
`O=S(=O)(c1cnc(Cl)c(Br)c1)N1CCN(c2ncccn2)CC1`: the inhibition is -10.8%.
On to `Cc1ccc(C(NC(=O)c2ccccc2)C(Cl)(Cl)Cl)cc1` (centres undefined), for which the inhibition was 5.19%.
Consider `CC(=O)NC(O)C(=O)c1ccccc1` (centres undefined), for which the inhibition is 3.23%.
On to `O=Cc1cn(CC(=O)NCC2CCCO2)c2ccccc12` (centres undefined), for which the inhibition is 2.23%.
As to `Cc1occc1-c1nnc(SCC(=O)NC2CCCC2)n1-c1ccccc1`, the inhibition is 2.16%.
Regarding `CCOC(=O)CNC(=O)CSc1ncnc2c1cnn2-c1ccc(Cl)cc1`, the inhibition is 14.2%.
On to `CCN(CC)C(=O)CSc1ncnc2c1cnn2Cc1ccccc1`, for which the inhibition is -79.5%.
With `CC(=O)CSc1ncnc2c1cnn2-c1ccccc1`, the inhibition is -1.25%.
Turning to `CCOC(=O)CC(=O)CSc1ncnc2c1cnn2-c1ccccc1`, the inhibition was -1.22%.
As for `NC(=O)CSc1ncnc2c1cnn2Cc1ccccc1`, the figure is -0.76%; as for `CC(C)(C)C(=O)CSc1ncnc2c1cnn2-c1ccccc1`, 9.82%.
For `CNC(=O)CSc1ncnc2c1cnn2-c1ccccc1`, the inhibition was -3.44%.
With `CCOC(=O)Cn1cnc2c(cnn2-c2ccc(Cl)cc2)c1=O`, the inhibition was -3.87%.
In the case of `COc1ccc(Cc2nnc(SCC(=O)N3CCCCC3)o2)cc1`, the inhibition was 3.26%.
As for `O=C1N(Cc2cccnc2)C[C@@H]2C[C@@H](c3cccc(C(F)(F)F)c3)N3CCC[C@@]123`, the figure is 2.57%; as for `CCCCOc1nc2ccccc2nc1C(C#N)S(=O)(=O)c1ccccc1` (centres undefined), -4.72%; as for `CN(c1ccc(OCC(=O)OCC(=O)NCc2ccco2)cc1)S(=O)(=O)c1ccc2ccccc2c1`, -0.25%.
Regarding `COc1ccccc1C(=O)C1CCCN(C(=O)c2snnc2C)C1` (centres undefined), the inhibition is -0.23%.
For the compound `Cc1ccc(SCC(=O)NCCSCc2ccccc2)cc1`, the inhibition was 7.41%.
As for `Cc1ccc(-n2ncc3c(SCC(=O)Nc4cc(C)on4)ncnc32)c(C)c1`, the figure is 0.2%; as for `CCOC(=O)CNC(=O)CSc1ncnc2c1cnn2-c1ccc(OC)cc1`, 14.6%.
In the case of `CCOC(=O)CNC(=O)CSc1ncnc2c1cnn2-c1ccc(C)cc1`, the inhibition was -3.46%.
As for `CSc1ncnc2c1cnn2-c1ccc(C)cc1C`, the inhibition is 11.1%.
Take `COCc1cc(C)nc(Nc2ccc(C)c(C)c2)c1C#N`: the inhibition is -2.04%.
On to `CC1=C(C(=O)Nc2ccccc2)C(c2ccco2)NC(=O)N1` (centres undefined), for which the inhibition was -10.5%.
For the compound `COc1cc(NC(=O)CN2C(=O)NC(C)(c3ccccc3)C2=O)c(C)cc1[N+](=O)[O-]` (centres undefined), the inhibition is 3.59%.
The figure for `Cc1cc(C)n2c(SC/C(O)=C(\C#N)c3nc4ccccc4[nH]3)nnc2n1` is -3.82%.
As for `COc1ccc(C(=O)NCC2CCCO2)cc1OC` (centres undefined), the figure is -3.63%; as for `CC(COc1ccccc1Cc1ccccc1)N1CCCCC1` (centres undefined), 1.05%; as for `c1ccc(CN(CC2=NCCN2)c2ccccc2)cc1`, -7.61% and -7.26%.
With `CCOc1cc(N2CCOCC2)c(OCC)cc1NC(=O)c1ccc2ccccc2n1`, the inhibition was 7.27%.
On to `NC(=O)C1CC(O)CN1c1nc(CN2CCOCC2)nc2scc(-c3ccccc3)c12` (centres undefined), for which the inhibition was -8.45%.
As for `c1csc(-c2csc3nc(CN4CCOCC4)nc(NCc4ccc5c(c4)OCO5)c23)c1`, the figure is -6.15%; as for `CN(Cc1ccccc1)c1nc(CN2CCOCC2)nc2scc(-c3ccccc3)c12`, 38.4%.
Turning to `CCNc1nc(CN2CCCCC2)nc2scc(-c3ccccc3)c12`, the inhibition is 10.7%.
For `CC/C(=N\Nc1ccccc1)c1c(O)n(-c2ccccc2)c(=O)[nH]c1=O`, the inhibition was 47.3%.
As for `CNC(=O)c1[nH]cnc1C(=O)N[C@@H](C)C(=O)OCc1ccccc1`, the figure is -1.09%; as for `C[C@H](NC(=O)c1[nH]cnc1C(=O)Nc1ccc(Cl)cc1)C(=O)OC(C)(C)C`, 52.4%; as for `Cc1cccc(NC(=O)c2nc[nH]c2C(=O)N[C@@H](Cc2ccccc2)C(=O)OCc2ccccc2)c1`, -0.81%.
For the compound `Cc1cccc(NC(=O)c2nc[nH]c2C(=O)N[C@@H](C)C(=O)OC(C)(C)C)c1`, the inhibition was 80%.
For `C[C@H](NC(=O)c1nc[nH]c1C(=O)N[C@H](C)c1ccccc1)C(=O)OCc1ccccc1`, the inhibition is 2.36%.
For the compound `Cc1cccc(NC(=O)c2nc[nH]c2C(=O)N[C@@H](CC(C)C)C(=O)OC(C)(C)C)c1`, the inhibition was 39%.
Turning to `COc1ccccc1-n1c(SCC(=O)Nc2ccccc2C)nc(O)cc1=O`, the inhibition was -5.47%.
As for `NNC(=O)[C@H]1C[C@@H]1c1ccccc1`, the figure is -1.45%; as for `Cc1ccc(SC(C)c2nc(-c3ccncc3)no2)cc1` (centres undefined), 3.66%.
In the case of `O=C(Cc1ccc(Cl)c(Cl)c1)Nc1ccc2[nH]c(=O)[nH]c2c1`, the inhibition is -1.82%.
On to `Clc1ccc(C(c2ccccc2)N2CCNCC2)cc1` (centres undefined), for which the inhibition was 0.35%.
In the case of `CCOc1cc(/C=C/c2ccc3cccc([N+](=O)[O-])c3n2)ccc1O`, the inhibition is -4.71%.
For the compound `COc1cc(/C=C/C(=O)O)ccc1O`, the inhibition was -3.73%.
Regarding `Cc1ccc(NC(=S)N(Cc2ccccc2)C(C)C)cc1`, the inhibition is -1.3%.
As for `CCC(C)c1c(O)nc(SCC(=O)Nc2ccccc2)[nH]c1=O` (centres undefined), the figure is -5.09%; as for `CCCc1cc(=O)[nH]c(SCC(=O)Nc2ccc3c(c2)CCC3)n1`, 7.3%; as for `Nc1cc(=O)[nH]c(SCC(=O)Nc2ccc3c(c2)CCC3)n1`, 4.78%.
For the compound `O=C(CSc1nc(O)cc(=O)[nH]1)Nc1ccc2c(c1)CCC2`, the inhibition is 6.46%.
In the case of `CCN(CC)C(=O)C(=O)Nc1ccc(Oc2ccccc2)cc1`, the inhibition was 14.4%.
`COc1cccc(CNCCc2c[nH]c3ccccc23)c1OCc1ccccc1`: the inhibition is 52.7%.
The figure for `COc1cccc(CNCCc2c[nH]c3ccccc23)c1OCc1ccc(F)cc1` is 28.9%; for `COc1cc(CNCCCCO)ccc1OCc1ccccc1F` it is 0.63%; for `CCNCc1ccc(OCc2ccccc2F)c(OC)c1` it is 6.78%.
With `O=C(NCCc1ccccc1)C1CC(=O)N(C2CCCCCC2)C1` (centres undefined), the inhibition was -3.62%.
For the compound `COC(=O)C1=C(c2ccccc2)C[C@@H]2CC[C@H]1N2C(=O)NCC1CC1`, the inhibition was -3.96%.
As to `COC(=O)c1ccc(COC(=O)c2cnccn2)cc1`, the inhibition was 16.3%.
In the case of `O=C(OCc1ccc(Cl)cc1)c1cnccn1`, the inhibition was 13.5%.
Regarding `O=[N+]([O-])c1cccc(-c2noc(-c3cccs3)n2)c1`, the inhibition is 0.93%.
Regarding `O=C(NCc1n[nH]c(=S)n1Cc1ccccc1)c1ccc(Cl)cc1Cl`, the inhibition was 7.03%.
On to `COc1cccc(C2c3c(oc4ccccc4c3=O)C(=O)N2c2ccccn2)c1` (centres undefined), for which the inhibition is -5.48%.
As for `COc1cc(OC)c(S(=O)(=O)NCc2ccco2)cc1S(=O)(=O)NCc1ccco1`, the figure is 1.4%.
The figure for `Cc1ccc(Cl)cc1NC(=O)COC(=O)c1ccc(N2CCCC2)c([N+](=O)[O-])c1` is -3.66%; for `Cc1ccc(-c2nn(-c3cccc(F)c3)cc2CN(Cc2nccn2C)C(C)C)o1` it is 22.5%.
In the case of `Cc1cccc(-n2cc(CN3CCN(c4ccccn4)CC3)c(-c3cccc(F)c3)n2)c1`, the inhibition was 15.4%.
For the compound `Cc1cccc(-n2cc(CN3CCN(Cc4nccn4C)CC3)c(-c3cccc(F)c3)n2)c1`, the inhibition was 27%.
The figure for `CCN1CC(CN(C)Cc2cn(-c3cccc(C)c3)nc2-c2cccc(F)c2)CC1=O` (centres undefined) is 15.3%.
Consider `CCOC(=O)N1CCC(N(CCN(C)C)C(=S)Nc2cccc(OC)c2)CC1`, for which the inhibition is 10%.
On to `CCn1ccnc1CNC(=O)c1cc(COc2ccc(F)cc2F)on1`, for which the inhibition is 13.2%.
As for `CCn1nnc(NC(=O)Cc2ccc(Cl)cc2)n1`, the figure is -0.3%.
As to `COc1ccccc1NC(=S)NC(=O)c1ccc(-c2ccc(Cl)cc2)o1`, the inhibition is 79.3%.
As to `O=C(NC1=NCCS1)c1cc2ccccc2o1`, the inhibition is -1.2%.
`CCc1nnc(NC(=O)c2ccc(-c3ccc(Cl)cc3)o2)s1`: the inhibition is 3.33%.
As for `CC(=O)N1CCN(C(=S)c2ccc(-c3ccc(Cl)cc3)o2)CC1`, the inhibition was 4.85%.
As for `CCCn1nnc(NC(=O)c2ccc(-c3cccc(Cl)c3)o2)n1`, the figure is 0.76%; as for `CCOC(=O)c1cc(CC)sc1N1C(=O)CC(Sc2ncccc2C(=O)O)C1=O` (centres undefined), 2.89%.
As to `Cc1ccc(S(=O)(=O)N(C)C)cc1NC(=O)C1CCC1`, the inhibition was -2.34%.
As for `CCOc1ccc(N(CC(=O)Nc2c(C)cccc2C)S(=O)(=O)c2c(C)[nH]c(=O)[nH]c2=O)cc1`, the figure is 7.56%; as for `CCn1c(N2CCN(C(=O)/C=C/c3ccccc3)CC2)nc2ccccc21`, 0.45%; as for `CC(C)Cn1c(N2CCN(C(=O)c3cccs3)CC2)nc2ccccc21`, -13.3%.
